# HP1b binding inh – HTS for Inhibitors of HP1-beta Chromodomain Interactions with Methylated Histone Tails. Chromobox protein homolog 1 (Homo sapiens), P83916. AlphaScreen HP1-beta / biotin-H3K9me3 peptide binding. Potency, µM (doses to about 114 µM), usual class: inhibitors. 390,000 compounds, 0.56% hits. AID 540317, 2011; note: nearly all actives have a fitted effect of over 70% in size
# Target sequence (P83916 whole entry, looked up): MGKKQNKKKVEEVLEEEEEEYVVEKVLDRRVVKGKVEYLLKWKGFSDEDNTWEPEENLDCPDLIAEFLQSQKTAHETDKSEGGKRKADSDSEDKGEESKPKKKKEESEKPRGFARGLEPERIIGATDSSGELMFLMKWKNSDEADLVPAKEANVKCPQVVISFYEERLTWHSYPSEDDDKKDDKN
#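 AlphaScreen: HP1-beta (50 nM) preformed 30 min with biotin-H3(1-18)K9me3 peptide (50 nM) in PBS pH 7.4, 0.01% Tween-20. Compound added for 30 min at RT, then streptavidin donor/nickel chelate acceptor beads (10 ug/mL) for 30 min.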
# JMJD2A Tudor – qHTS Assay for Inhibitors of JMJD2A-Tudor Domain. Lysine-specific demethylase 4A (Homo sapiens), O75164. AlphaScreen JMJD2A-Tudor / H3K4me3 peptide binding. Potency, µM (series often up to 114 µM), usual class: inhibitors. 390,000 compounds, 4.4% hits. AID 504339, 2011; note: nearly all actives have a fitted effect of over 50% in size
# Sfp inh – qHTS Assay for Inhibitors of Bacillus subtilis Sfp phosphopantetheinyl transferase (PPTase); 4'-phosphopantetheinyl transferase ffp (Bacillus subtilis), Q9F4F7; Biochemical Sfp PPTase activity, qHTS; Potency, µM, hits mostly inhibitors; 310,000 compounds, 3.5% hits;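 note: the enzyme is Sfp with the accession as filed and its product quenches rhodamine fluorescence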
#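 Reaction rates are the 30-min fluorescence difference (ex 525, em 598 nm) in wells containing 15 nM Sfp, 5 uM rhodamine-CoA and 12.5 uM BHQ-2-YbbR at pH 7.6 with 10 mM MgCl2.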
# ALOX12 inh – Primary qHTS assay for inhibitors of human arachidonate 12S-lipoxygenase (ALOX12): Round 2 | Potency, µM (top dose mostly 108 µM), hits mostly inhibitors | purified 12hLO, xylenol orange hydroperoxide absorbance | AID 1671190, 2021 | 580,000 compounds, 1.1% hits
#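 Hydroperoxide product was detected by ferrous iron/xylenol orange as the 573 to 405 nm absorbance ratio. Arachidonic acid at 40 uM (final) was turned over for 30 min at room temperature by 150 nM human 12hLO, pH 7.0 Hepes buffer, after 15 min compound preincubation.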
# G9a block – qHTS Assay for Inhibitors of Histone Lysine Methyltransferase G9a. Histone-lysine N-methyltransferase EHMT2 (Homo sapiens), Q96KQ7. G9a H3K9 monomethylation, AlphaScreen, 2 h. Potency, µM (titrated, usually from 102 µM), actives largely listed as inhibitors. 350,000 compounds, 8.8% hits; note: nearly all actives have a fitted effect of over 75% in size
# Target sequence (Q96KQ7 913-1193 limits assumed): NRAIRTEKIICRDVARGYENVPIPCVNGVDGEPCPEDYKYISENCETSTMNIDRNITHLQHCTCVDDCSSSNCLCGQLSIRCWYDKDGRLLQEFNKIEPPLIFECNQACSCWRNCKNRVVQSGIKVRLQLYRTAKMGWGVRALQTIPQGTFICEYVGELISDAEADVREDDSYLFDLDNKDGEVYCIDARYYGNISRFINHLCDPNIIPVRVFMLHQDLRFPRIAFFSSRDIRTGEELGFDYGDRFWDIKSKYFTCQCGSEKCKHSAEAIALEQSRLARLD
#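 G9a (20 nM) preincubated 15 min RT with compounds, then 500 nM biotinylated H3K9 peptide and 20 uM SAM added; 2 h RT reaction. Monomethyl-H3K9 product detected by AlphaScreen with anti-H3K9me1 antibody, streptavidin donor and anti-rabbit IgG acceptor beads.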
# BAZ2B block – qHTS Assay for Inhibitors of BAZ2B | Bromodomain adjacent to zinc finger domain protein 2B (Homo sapiens), Q9UIF8 | AlphaScreen BAZ2B-H3K14Ac peptide displacement | Potency, µM (top dose mostly 114 µM), actives largely listed as inhibitors | 360,000 compounds, 4.4% hits | AID 504333, 2011; note: nearly all actives have a fitted effect of over 60% in size
#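 AlphaScreen displacement: compounds (up to 110uM) incubated 30 min at room temperature with a preformed 50 nM BAZ2B/50 nM biotinylated H3K14Ac peptide complex in PBS pH 7.4 with Tween-20. Donor and acceptor beads at 10 ug/mL final added, 20 min light-protected before reading.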
# A number is an active result; – = inactive; ? = inconclusive; · = not tested or not shown; [ ] = remark or other dose. In the library only some 8.7% were active in any assay of this set; here they are far more common. Calls come from the whole dose curve; as a rule, active = well fitted curve in the direction sought with a large enough effect; inconclusive = small, poorly fitted or top-dose-only effect, or another doubt; inactive = no such curve, though single readings can be large; an effect the other way counts as inactive or inconclusive.
SMILES,HP1b binding inh,JMJD2A Tudor,Sfp inh,ALOX12 inh,G9a block,BAZ2B block
CN(C)N1C(=O)/C(=C/c2ccco2)SC1=Nc1ccccc1,–,–,·,–,·,·
CCOC(=O)N1CCN(C(=O)CN2C(=O)COc3ccc(C(C)(C)C)cc32)CC1,–,89µM,–,–,?,–
COc1ccc(-c2nnsc2C(=O)NC(C)CCc2ccccc2)cc1 (stereo not drawn),·,·,·,–,·,·
Cc1cccc(NC(=O)c2ccccc2Br)n1,–,–,–,?,22.4µM,–
CCCCNC(=O)CN1CCN(c2ccc(NC(=O)c3ccc(OC)cc3)cc2C(=O)O)CC1,–,?,·,–,–,–
CC(C(=O)N(C)C1CCS(=O)(=O)C1)N1C(=O)/C(=C/c2ccco2)SC1=S (stereo not drawn),?,50µM,–,?,45µM,56µM
Cc1ccc(-c2cc(C(=O)Nc3ccccc3C(N)=O)c3ccccc3n2)o1,–,–,·,6.31µM,·,·
CCOC(=O)/C(N=Nc1c(C)n(C)n(-c2ccccc2)c1=O)=C(\C)O,–,–,–,–,–,–
S=c1[nH]nc(-c2cccc(Cl)c2)n1Cc1ccccc1,–,?,–,?,?,–
COc1cccc(CNc2ccc3c(c2)ncn3C)c1OC,–,?,–,–,–,?
Cc1ccc(OCc2nc(C3CN(C(=O)c4cc(C)nn4C)C3)no2)cc1,·,·,·,–,·,·
CC(=O)N1CC[C@H](c2nc3cc(F)ccc3o2)C1,·,·,·,–,·,·
N#Cc1ccccc1Cn1cc(/C=C/[N+](=O)[O-])c2ccccc21,–,–,–,–,50µM,?
CCCS(=O)(=O)c1c(S(=O)(=O)CCC)c2c(N)cccn2c1C(=O)c1ccc(Br)cc1,–,?,–,6.3µM,11µM,–
S=c1[nH]nc(-c2ccco2)n1/N=C/c1cccc(Cl)c1Cl,–,35µM,–,?,1.4µM,50µM
CC(=O)Nc1ccccc1SC(F)(F)F,·,·,·,–,·,·
O=C(Nc1ccc(N2CCN(C(=O)c3ccco3)CC2)cc1)c1ccc(Br)cc1,–,–,–,–,–,–
O[C@@H]1C[C@@H](c2nnc3n2CCN(CC2CCCCC2)C3)N(Cc2ccccc2)C1,·,·,·,–,·,·
COc1cccc(OCC(O)CN2CCN(CCN3C(=O)c4cccc5cccc(c45)C3=O)CC2)c1 (stereo not drawn),–,?,–,?,50.1µM,–
CC1OC(O[C@H]2CC[C@]3(C)C4C=C[C@]56OC[C@@]7(CC[C@@H](C)[C@H](C)C75)[C@H](O)C[C@@]6(C)[C@]4(C)CC[C@H]3C2(C)C)C(OC2OC(CO)C(O)C(O)C2OC2OCC(O)C(O)C2O)C(O)C1O (stereo partly drawn),·,·,89µM,·,–[12.7 µM],?
O=c1cc(C(F)(F)F)[nH]c(=S)[nH]1,·,·,·,0.79µM,·,·
CCCCCCN1C(=O)C(O)=C(C(C)=O)C1c1ccccc1[N+](=O)[O-] (stereo not drawn),–,–[11.4 µM],?,–,50.1µM,?
C/C(=N\Nc1nncc2ccccc12)c1ccc(OCC(=O)N(C)C)cc1,–,–,50µM,–,45µM,?
Oc1ccc(/C=N/Nc2ccc3ccccc3c2)c(O)c1,?,?,50.1µM,–,6.31µM,?
CN(Cc1c(F)cccc1Cl)C(=O)CCc1c[nH]c2ccccc12,–,?,–,–,?,71µM
SMILES,HP1b binding inh,JMJD2A Tudor,Sfp inh,ALOX12 inh,G9a block,BAZ2B block
O=C(Cc1ccccc1)NNc1c2ccccc2nc2ccccc12,–,–,–,–,–,?
Cc1cccc(S(=O)(=O)c2c(N)n(/N=C/c3ccccc3)c3nc4ccccc4nc23)c1,–,–,–,–,–,–
N#CC1=C(N)C(C#N)(C#N)[C@H](c2c(F)cccc2F)[C@H]2CC3(CC=C12)OCCO3,–,–,–,–,50µM,–
CCN(CC)CCOc1ccc(/C(=C(/Cl)c2ccccc2)c2ccccc2)cc1,?,56.2µM,?,–,·,?
CCOc1ccc(C(=O)Nc2c(C)nc(Nc3ccccc3)nc2Nc2ccccc2)cc1OCC,–,–,·,–,–,–
CSc1nnc(-c2cc(-c3ccc(C)cc3)nc3ccccc23)o1,–,–,–,–,7.9µM,–
O=[S+]([O-])(Nc1ccccc1)c1ccc2c(c1)OCCN(Cc1ccc(F)cc1)C2,·,·,·,–,·,·
Cc1nc2ccc(NC(=O)Cc3cccc(C(F)(F)F)c3)cc2s1,·,·,·,40µM,·,·
Cc1ccc2c(c1)C(C)(C)C1(/C=C/c3ccc(Cl)cc3)NC(=O)CN21 (stereo not drawn),·,·,·,–,·,·
CCC1CN(C(=O)Nc2cc(Cl)ccc2C(=O)OC)c2ccccc2S1 (stereo not drawn),–,–,·,–,–,–
Cc1ccc(-c2nc(S(=O)(=O)c3ccc(F)cc3)c(N3CCN(c4ccccc4)CC3)o2)cc1,–,–,·,–,–,?
CN(C)c1ccc(CN2CCCC(O)C2)cc1 (stereo not drawn),–,–,–,–,–,–
Cc1ccc(-c2nc(S(=O)(=O)c3ccc(C)cc3)c(SCC(N)=O)o2)cc1,–,–,–,?,25µM,–
O=C(Cn1c(N2CCN(c3ccccc3)CC2)nc2ccccc21)c1ccccc1,–,–,–,–,50µM,–
O=C(O)CCn1c(SCc2cccc3ccccc23)nc2ccccc21,–,–,–,–,14.1µM,–
COC1=C/C(=C/c2c(N)n3nc(-c4ccc(C)cc4)sc3nc2=O)C=CC1=O,–,?,–,?,?,50µM
Cc1cc(SCC(=O)NC2CC2)nc2c(C)cccc12,·,·,·,–,·,·
COc1ccc(-c2nc3c(C)cccc3cc2CN2CCC[C@H]2CO)cc1OC,·,·,·,–,·,·
COc1ccc2nc(C)c(C(=O)Nc3cccc(C)n3)cc2c1,·,·,·,–,·,·
COc1ccc(-n2c(Cc3cccn3C)nnc2SCC(=O)Nc2ccc(C)cc2C)cc1,–,?,–,–,45µM,?
Cc1oc(-c2ccccc2)nc1CC(=O)NCCN(C(C)C)C(C)C,·,·,·,–,·,·
NC(=O)C(=O)NN=C1C2CC3CC(C2)CC1C3,–,?,–,–,45µM,–
COc1ccc(-c2ccc3c(c2)C(=O)N2CCN(C(=O)COCC(=O)O)C[C@@H]2C(=O)N3)c(OC)c1,·,·,·,–,·,·
Cc1[nH][nH]c(=O)c1C(c1ccc(-c2ccc(Cl)cc2Cl)o1)c1c(C)[nH][nH]c1=O,·,·,50µM,·,7.1µM,?
O=C(c1nc(-c2ccc(F)cc2)c2cnccn12)N1CCCC1,·,·,·,–,·,·
SMILES,HP1b binding inh,JMJD2A Tudor,Sfp inh,ALOX12 inh,G9a block,BAZ2B block
COc1cc2c(cc1OC)CN(Cc1cc(=O)n3c(-c4ccccc4)csc3n1)CC2,–,–,–,–,25.1µM,–
O=C(O)CCNS(=O)(=O)c1ccc(Cl)cc1,·,·,·,–,·,·
COc1ccccc1N(C(=O)c1snc(C(N)=O)c1N)C(C(=O)NC1CCCC1)c1ccc(N(C)C)cc1 (stereo not drawn),–,?,–,–,–,35µM
CCCS(=O)(=O)N[C@H]1CO[C@H]2[C@@H]1OC[C@H]2OC(=O)Nc1ccc(OC)cc1,·,·,·,–,·,·
CC1Cc2cc(/C(O)=C3/C(=O)C(=O)N(Cc4cccnc4)C3c3cccc(O)c3)ccc2O1 (stereo not drawn),–,–,–,–,?,–
O=C(O)c1cc(NC(=O)c2cccc(N3C(=O)c4ccccc4C3=O)c2)cc(C(=O)O)c1,–,–,–,–,·,–

# Source: PubChem
